Results on 69 sequences are retold here after PubChem BioAssay AID1508600 (Functional Genomics Laboratory (NCATS/FGL), 2020).

The campaign covered roughly 53,000 sequences. About 3,700 (7%) were called active. The entries come from a sample that favours actives as a whole. Values without a mark were called inactive.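 Rule for the calls: active = gene knockdowns whose robust z-score for IL-1 alpha signal is at least 2 or at most -2, so actives lie on both sides; inactive = the rest.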

The assay is described as follows: Components of the Cytosolic LPS Sensing Pathway: Gene Identification via Genome-wide siRNA Screen.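 Note: robust z of the log signal after scaling to non-targeting control siRNA wells of the plate.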 To be noted: RAW264.7 macrophages, IL-1a HTRF, actives lie on both sides, screened at 100 nM (by protocol), cells primed 5 h with Pam3CSK4 first. An outline of the steps: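 IL-1a HTRF of supernatants after 24 hour LipidA transfection of Pam3CSK4-primed (5 hours) RAW264.7 cells, 48h post-siRNA transfection (100 nM). Scores: percent of plate negative-control median, then log-based robust z-score.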
(TR-FRET usually uses a lanthanide donor and a delayed reading to cut background.)
Regarding GGUGCAUGACCUGACAAAGTT against Fermt3, the z-score is 2.5 (active).

In the case of GGUUAUCAUCUUGUGAAAATT against Srpk1, the z-score is -0.628.

On to CCGUUUUGAACCAUAAAAATT against Zfp7, for which the z-score was -0.873.

On to GGGCUGGCUACGAUAAGCUTT against Tes, for which the z-score was 1.53.

On to GGAUUCAUCAUCUACCCGGTT against C1ql4, for which the z-score is -1.08.

As for GGAGAUUUACUGCUCGCUGTT against Pik3r6, the z-score was 0.0343.

On to GGAAUGGAGUUUGGUUUUGTT against Extl1, for which the z-score was 2.67 (active).

As to GGUGGACUUGUACCUCUUCTT against Tnks, the z-score is -0.0808.

For GGCCAGGAGAUUCCUAUGATT against Shisa4, the z-score was -0.304.

With GGAGAAUCCUGUUUUUUGUTT against Elp4, the z-score is 0.43.

On to CCCGUAAGGUAACAAACCGTT against Polr3k, for which the z-score was -1.14.

With CCUGAGAUUGGGAAAUUCUTT against Engase, the z-score was 2.02 (active).

As for CCUAAUCUCUUGUAGGUAUTT against AU018091, the z-score is 1.03.

In the case of GCUCUCACCAUCAGAGAAATT against Trpc4, the z-score was -0.12.

Regarding GGUUUAGCUGCUGACUUAATT against Strn3, the z-score is 1.03.

Take GCAGGAACACUGGUUUGAATT against Otud5: the z-score is -0.653.

For the sequence GGACCUGUUUUGGAAAUAUTT against Jchain, the z-score was -0.613.

As to GCAGAGCUAGCUGAAUUGCTT against Urb2, the z-score is -0.156.

Regarding CCAUGGACCAAAUGAAGUUTT against Cd44, the z-score is 2.59 (active).

For the sequence GGUUGACUAUACUGAAAAGTT against Prrc2a, the z-score is -0.606.

For the sequence CGGUAAUCUUAUGACAACUTT against Gpc6, the z-score was 1.06.

In the case of GGAUCUCUUAGGUAUCUUATT against Nlrp14, the z-score was 1.45.

As for CCCACGAGGGAUAUAUCUGTT against Cd3d, the z-score is -0.994.

Take GCUUAUUUGUGGUACACGGTT against D030056L22Rik: the z-score is 0.112.

In the case of CCAUUAAUAAAGCGUGGGUTT against Cacybp, the z-score is 0.562.

On to GGAAAACAGUGGUAGCUUATT against Cnp, for which the z-score is 0.187.

With GGAGAUCAUCCACUUCCAGTT against Dbh, the z-score was 2.06 (active).

Take GUUCCACAAAGACCAUCAGTT against Olfr134: the z-score was 0.679.

In the case of GGUCAUUGAAAACUGUGCGTT against Sardh, the z-score was -1.04.

CCAUACCGAUCAAAUUCCCTT against Pfn2: the z-score was -0.596.

GCACUUUGACAUUUUGGUATT against Arl4c: the z-score was -0.0352.

For GGUUGUGCAGUUUUAUUUCTT against Tceal1, the z-score is -0.176.

For the sequence GGCGAGAAACCUUUCAGAUTT against Zic4, the z-score is 4.72 (active).

Regarding GGAUUUUAAACCUUAAGGUTT against Ssty1, the z-score is 0.49.

On to GGACAGAGUUUUCAUUUUGTT against Rptn, for which the z-score was -1.51.

Regarding GGAUGGUCGAAACAAUAACTT against Stk32b, the z-score is 2.16 (active).

Turning to GCUUCGCUCGCAUUCUUAUTT against Rsrc1, the z-score is -0.299.

As for GGUCUCGAAUGUAUGGUGCTT against Bicc1, the z-score is 1.14.

Regarding GGAGAAGGUGCUCAAGUUGTT against Henmt1, the z-score is -2.45 (active).

With GGUUAUAAAACUAUGGAACTT against Map2k5, the z-score is 0.133.

In the case of GGUGUUUCAUAUGGUUACUTT against Psma3, the z-score is -0.94.

In the case of GGAACAAUUGUUCCUGUGATT against Kcne1, the z-score is -2.04 (active).

On to CCAUCUCAUCCCACGACACTT against Mrgprx1, for which the z-score is -0.334.

Take GGAAAGAGCUUUUUAUUGUTT against Zfp235: the z-score was 0.145.

Turning to GCUAUACAAAGGCUACUCUTT against Hectd3, the z-score was 0.379.

As to GGUGAACUUUACCUUCAACTT against Mov10, the z-score is 0.867.

As for GGCAGAAAGCAAAAUGUUUTT against Gata3, the z-score is -4.28 (active).

Turning to GGAUCUUGAAGAUAAGAGCTT against 1810009A15Rik, the z-score was -0.599.

On to GGCACUUCCUCCCUCAACATT against 4833420G17Rik, for which the z-score was -0.57.

Turning to GCUAAGCGAAGAGUUUAACTT against Dlgap3, the z-score is 0.691.

Consider GGUUUGAAAUGAAACUUCATT against Nedd4l, for which the z-score is -0.0699.

Turning to GCUACUCUCGCCUGUUACATT against Dcaf12, the z-score is 0.0053.

GGACAGGAUCAGAGAAAGATT against Zbtb7c: the z-score is -2.15 (active).

As to GGUUCAGUUUGCCAAAGACTT against Elfn1, the z-score is 1.45.

As for CCAUGGAAUCUCCUAUACCTT against C4bp, the z-score was -0.679.

Regarding CCAGCAAUGUACCAGUUCATT against Micos13, the z-score is -2.02 (active).

Consider GGCUCUGAUGUUUCUAAAATT against Hdac10, for which the z-score was 1.29.

For the sequence CGCACAUGUAGUUAAUAAATT against Iqcg, the z-score is -0.96.

Consider GGCAGGUUUUUGACAACUUTT against Fxyd4, for which the z-score is 3.2 (active).

Turning to GGGAAGCCUUACUUAUUGGTT against Vmn1r53, the z-score was 1.25.

With CCUGGAAUGUAUUUGUUAUTT against Nkain2, the z-score is 0.0256.

On to GCUAUAUGUACCCUAGCCATT against H2aj, for which the z-score was 2.26 (active).

For CGAACAUUCCUUCCAUAACTT against Kcnd3, the z-score was 0.609.

CCCUUGUCCAGUGUGAGUUTT against Tmem184b: the z-score was 1.07.

With GGAGUACUGGGCAUAUAAATT against Slc29a3, the z-score is -0.324.

Take GCUUUGAGCAGCUAGGUUATT against Tpcn2: the z-score is 3.78 (active).

Regarding GGAUGAAGACCUUGAACGGTT against Slc28a3, the z-score was 1.48.

On to GGAUGAAGUUCUUUUUCAATT against Pdcd11, for which the z-score was 2.28 (active).

Regarding GGAUUCCCUGUAUGCCCAATT against Rpl36al, the z-score was -0.23.
